Data: PubChem BioAssay (NCATS)
Records with an inconclusive call do not appear. Activity calls are given as the source filed them. Calls come from the whole dose curve; as a rule, active = well fitted inhibition curve with a large enough effect; inconclusive = small, poorly fitted or top-dose-only effect; inactive = no such curve, though single readings can be large or run the other way.

test: Primary qHTS for inhibitors of nuclear receptor binding SET domain protein 2 (NSD2) in an RCH-ACV wild type WT cells (2C) (AID 1645877); conditions: RCH-ACV (leukaemia line) NSD2 WT (2C) viability, CellTiter-Glo, 72 h; series mostly up to 44.9 µM; activity change, negative = cell killing: at the top concentration; note: nearly all actives have a fitted effect of over 70% in size
% is set by controls: 0 for no effect and ±100 for the full control effect; potency is the fitted concentration of half-maximal effect.

Compound	activity change, negative = cell killing	Potency	outcome
CC(=O)NO	5.92% (inactive)		
CCOCCn1c(N2CCCN(C)CC2)nc2ccccc21	-7.75% (inactive)		
NS(=O)(=O)c1cc2c(cc1Cl)NC(CC1CCCC1)NS2(=O)=O (stereo not given)	-13.4% (inactive)		
Cc1ccc(-c2ncc(Cl)cc2-c2ccc(S(C)(=O)=O)cc2)cn1		inactive	
Cc1cc(C)cc(OCC2CNC(=O)O2)c1 (stereo not given)	3.63% (inactive)		
CC(=O)OCC(=O)[C@H]1CC[C@H]2[C@@H]3CCC4=CC(=O)CC[C@]4(C)[C@H]3CC[C@]12C	-11.8% (inactive)		
CN1CCc2cccc3c2[C@H]1Cc1ccc(O)c(O)c1-3		7.5 µM (active)	
C[N+]12CCC(CC1)C(OC(=O)C(O)(c1ccccc1)c1ccccc1)C2 (stereo not given)	-14.5% (inactive)		
CCCCCCCCCCCCSCCOCCO	-6.54% (inactive)		
c1ccc(CC2=NCCN2)cc1		5.31 µM (active)	
CC(C)(C)NC[C@H](O)COc1cccc2c1CCCC2=O	-2.92% (inactive)		
Nc1ccc(S(=O)(=O)Nc2cnc3ccccc3n2)cc1	-16.6% (inactive)		
CN1CCN(CCC(=O)N2c3ccccc3Sc3ccc(C(F)(F)F)cc32)CC1		23.7 µM (active)	
CCCCC(CC)COC(=O)c1ccc(N(C)C)cc1 (stereo not given)	-11.4% (inactive)		
CN(C)CCOC(=O)C(c1ccccc1)C1(O)CCCC1 (stereo not given)	-12.2% (inactive)		
N=C(N)N1CCc2ccccc2C1	-10.2% [at 4.96 µM] (inactive)		
O=C1C(O)=C(O)C(=O)C(O)=C1O			inactive
Cc1cccc(C)c1NC(=O)CN1CCCCCC1	3.32% (inactive)		
NC(=S)N/N=C/c1cccnc1	4.21% (inactive)		
CC(=O)O[C@H]1C[C@@H]2CC[C@@H]3[C@H](CC[C@@]4(C)[C@H]3C[C@H]([N+]3(C)CCCCC3)[C@@H]4OC(C)=O)[C@@]2(C)C[C@@H]1N1CCCCC1	-8.84% (inactive)		
